ChEMBL document CHEMBL4513216, “Probing the Open Global Health Chemical Diversity Library for Multistage-Active Starting Points for Next-Generation Antimalarials” (ACS Infect Dis, 2020)
The campaign covered roughly 69,000 compounds. About 8,600 (12%) showed an effect of 50% or more. Only a selection was taken, and strong results are over-represented in it overall.

system: Plasmodium berghei; experiment: Screen against P. berghei liver stage (PbLuc), transformed with Luciferase, at 10uM; assay type: functional, HepG2; details: tested at 10 uM

Compound	INHIBITION [%]
CN1CCOC(CNCCc2ccccn2)C1 (stereo not drawn)	39.5
COCCC(=O)N1CCC2(COCc3c(C)nc(NCC4CC4)nc32)C1 (stereo not drawn)	33
CCc1cccc(CC)c1NC(=O)c1ccccc1N(C)S(C)(=O)=O	26.9
COCCc1noc(CN2CCCC2Cn2nc(C)nc2C)n1 (stereo not drawn)	64.8
Clc1ccccc1CN1CCc2nc(C3CCNCC3)ncc2C1	23.2
Cc1ccc(C(=O)NC2CCN(Cc3noc(C(C)C)n3)CC2)s1	7.44
CN(CCc1ccccc1)Cc1c(C2CCOCC2)[nH]c2ncccc12	17.125
CSc1ccc(C(O)CNS(=O)(=O)C2CC2)cc1 (stereo not drawn)	44.9
COc1cccc(S(=O)(=O)CCN2CCN(CC(F)F)CC2)c1	28.2
C1CCC(NCC2(N3CCOCC3)CCSC2)C1 (stereo not drawn)	30.8
COCc1ncn2c1CN(C(=O)Nc1ccccc1)CC2	-22.1
CN(CCCNC(=O)c1ccccc1F)CC(F)(F)F	52.3
CCOC[C@@H]1CCC[C@]12CN(S(=O)(=O)c1cn(C)cn1)CCO2	35.5
Fc1cnc(N2CC[C@@H](N3CCOCC3)[C@@H]2Cc2ccncc2)nc1	21.6
O=C(c1sccc1C1CC1)N1CCN(c2nccs2)CC1	36.3
CCOC1COC2(CCN(Cc3cccc(C#N)c3)CC2)C1 (stereo not drawn)	29.7
CCCN1CCN(Cc2cn(CCC(N)=O)c3ccccc23)CC1	39.8
COc1cc(CNC(=O)c2cc(Cl)ccc2F)ccn1	11.4
Cn1cc(CN2C[C@@H]3COC[C@@H](C(=O)N4CCCCO4)[C@@H]3C2)cn1	39.8
c1cc(CN2CCC3(CCOCC3COCC3CC3)CC2)co1 (stereo not drawn)	38.3
O=C(Cc1ccc(F)cc1)N1CCN(CC(O)c2ccccc2)CC1 (stereo not drawn)	29.7
CN1CC[C@]2(CN(CC3CCOC3)C[C@H]2c2ccccc2)C1=O (stereo partly drawn)	57.3
NC(=O)c1sc2ccccc2c1C1CCN(S(=O)(=O)N2CCOCC2)C1 (stereo not drawn)	-24.4
O=C(Cc1ccccc1F)N1C[C@@H]2COC[C@]2(COc2cccnc2)C1	39.2
Cc1noc(C)c1CNCC1COCc2c(-c3ccsc3)nnn2C1 (stereo not drawn)	-57.1
CCOc1ccc(N2CCCN=C2NC(=O)c2ccc(Cl)cc2)cc1	19.3
CN(C)S(=O)(=O)N1C[C@H]2CC[C@@H](C1)N(Cc1ccc3nsnc3c1)C2	45.1
O=C(NC1CC1)c1cnc(-c2noc3cc(N4CCCCC4)ccc23)s1	95.5
